# According to PubChem BioAssay AID1159580 (chemical genetic matrix, 2015):
# “And” between values parts separate entries of the source, which are not always exact repeats. Identical values can stand only once. In all, about 5,500 compounds went through this assay and about 2,000 (36%) were called active. About 18% were inconclusive and are not listed. This is one part of the list. Unmarked numbers belong to inactive results. Cut-off read from the data, not from the text of the source: active = normalized growth mostly below about 0.91 (no sharp cut-off); inconclusive = no clear call, values can overlap the other calls; inactive = mostly above about 0.92.
# Experiment: chemical genetic growth profiling, strain panel (AID 1159580);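 note: tested at 20 µM; growth read once vehicle control cultures reached saturation at 30 °C; 1 = growth at the plate median or of vehicle wells; lower values mean less growth of the strain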
# Details: growth OD
structure (smiles),measurement,setting,value
CC1(C)C2(Cl)C(Cl)C(Cl)C(Cl)(C(Cl)Cl)C1(Cl)C2Cl (configuration not stated),normalized growth,"S. cerevisiae deletion strains, locus YAL013W, strain DEP1, stronger effect = lower value",0.98
same,normalized growth,"S. cerevisiae deletion strains, locus YBR021W, strain FUR4, stronger effect = lower value",0.985
same,normalized growth,"S. cerevisiae deletion strains, locus YBR229C, strain ROT2, stronger effect = lower value",0.985
same,normalized growth,"S. cerevisiae deletion strains, locus YCL029C, strain bik1, stronger effect = lower value",0.982
same,normalized growth,"S. cerevisiae deletion strains, locus YDL035C, strain GPR1, stronger effect = lower value",0.947
same,normalized growth,"S. cerevisiae deletion strains, locus YDL074C, strain BRE1, stronger effect = lower value",0.918
same,normalized growth,"S. cerevisiae deletion strains, locus YDL101C, strain DUN1, stronger effect = lower value",0.982
same,normalized growth,"S. cerevisiae deletion strains, locus YDL134C, strain PPH21, stronger effect = lower value",0.981
same,normalized growth,"S. cerevisiae deletion strains, locus YDL185W, strain tfp1, stronger effect = lower value",0.976
same,normalized growth,"S. cerevisiae deletion strains, locus YDL192W, strain arf1, stronger effect = lower value",0.98
same,normalized growth,"S. cerevisiae deletion strains, locus YDR101C, strain arx1, stronger effect = lower value",0.993
same,normalized growth,"S. cerevisiae deletion strains, locus YDR150W, strain NUM1, stronger effect = lower value",0.994
same,normalized growth,"S. cerevisiae deletion strains, locus YDR162C, strain NBP2, stronger effect = lower value",0.968
same,normalized growth,"S. cerevisiae deletion strains, locus YDR318W, strain mcm21, stronger effect = lower value",0.95
same,normalized growth,"S. cerevisiae deletion strains, locus YDR388W, stronger effect = lower value",0.964
same,normalized growth,"S. cerevisiae deletion strains, locus YDR502C, strain sam2, stronger effect = lower value",0.957
same,normalized growth,"S. cerevisiae deletion strains, locus YEL061C, strain CIN8, stronger effect = lower value",0.992
same,normalized growth,"S. cerevisiae deletion strains, locus YER110C, stronger effect = lower value",0.984
same,normalized growth,"S. cerevisiae deletion strains, locus YER155C, strain BEM2, stronger effect = lower value",1
same,normalized growth,"S. cerevisiae deletion strains, locus YER167W, strain BCK2, stronger effect = lower value",0.975
same,normalized growth,"S. cerevisiae deletion strains, locus YGL078C, strain dbp3, stronger effect = lower value",0.982
same,normalized growth,"S. cerevisiae deletion strains, locus YGL086W, strain mad1, stronger effect = lower value",0.962
same,normalized growth,"S. cerevisiae deletion strains, locus YGL248W, strain PDE1, stronger effect = lower value",0.979
same,normalized growth,"S. cerevisiae deletion strains, locus YGR078C, strain PAC10, stronger effect = lower value",0.94
same,normalized growth,"S. cerevisiae deletion strains, locus YGR135W, strain pre9, stronger effect = lower value",0.951
same,normalized growth,"S. cerevisiae deletion strains, locus YGR229C, strain SMI1, stronger effect = lower value",0.865
same,normalized growth,"S. cerevisiae deletion strains, locus YGR252W, strain gcn5, stronger effect = lower value",0.956
same,normalized growth,"S. cerevisiae deletion strains, locus YHR030C, strain SLT2, stronger effect = lower value",0.995 and 0.96
same,normalized growth,"S. cerevisiae deletion strains, locus YHR079C, strain IRE1 (second series), stronger effect = lower value",0.975
same,normalized growth,"S. cerevisiae deletion strains, locus YHR079C, strain IRE1, stronger effect = lower value",0.946
same,normalized growth,"S. cerevisiae deletion strains, locus YHR094C, strain hxt1, stronger effect = lower value",0.981
same,normalized growth,"S. cerevisiae deletion strains, locus YHR129C, strain ARP1, stronger effect = lower value",0.984
same,normalized growth,"S. cerevisiae deletion strains, locus YHR200W, strain rpn10, stronger effect = lower value",0.979
same,normalized growth,"S. cerevisiae deletion strains, locus YIL066C, strain RNR3, stronger effect = lower value",0.891
same,normalized growth,"S. cerevisiae deletion strains, locus YIL073C, strain SPO22, stronger effect = lower value",0.829
same,normalized growth,"S. cerevisiae deletion strains, locus YIL125W, strain kgd1, stronger effect = lower value",0.981
same,normalized growth,"S. cerevisiae deletion strains, locus YIR030C, strain dcg1, stronger effect = lower value",0.978
same,normalized growth,"S. cerevisiae deletion strains, locus YJL095W, strain BCK1, stronger effect = lower value",0.954 and 0.978
same,normalized growth,"S. cerevisiae deletion strains, locus YJL134W, strain LCB3, stronger effect = lower value",0.991
same,normalized growth,"S. cerevisiae deletion strains, locus YJL168C, strain set2, stronger effect = lower value",0.978
same,normalized growth,"S. cerevisiae deletion strains, locus YJL187C, strain SWE1 (second series), stronger effect = lower value",0.983
same,normalized growth,"S. cerevisiae deletion strains, locus YJR043C, strain POL32, stronger effect = lower value",1.01
same,normalized growth,"S. cerevisiae deletion strains, locus YJR066W, strain TOR1, stronger effect = lower value",0.935
same,normalized growth,"S. cerevisiae deletion strains, locus YJR075W, strain HOC1, stronger effect = lower value",0.954
same,normalized growth,"S. cerevisiae deletion strains, locus YKL009W, strain mrt4, stronger effect = lower value",0.971
same,normalized growth,"S. cerevisiae deletion strains, locus YKL068W, stronger effect = lower value",0.971
same,normalized growth,"S. cerevisiae deletion strains, locus YKL085W, strain MDH1 (second series), stronger effect = lower value",0.968
same,normalized growth,"S. cerevisiae deletion strains, locus YKL085W, strain MDH1, stronger effect = lower value",0.968
same,normalized growth,"S. cerevisiae deletion strains, locus YKL190W, strain CNB1, stronger effect = lower value",0.989
same,normalized growth,"S. cerevisiae deletion strains, locus YKR001C, strain vps1, stronger effect = lower value",0.932
same,normalized growth,"S. cerevisiae deletion strains, locus YLR039C, strain RIC1, stronger effect = lower value",0.79
same,normalized growth,"S. cerevisiae deletion strains, locus YLR058C, strain SHM2, stronger effect = lower value",0.978
same,normalized growth,"S. cerevisiae deletion strains, locus YLR102C, strain apc9, stronger effect = lower value",0.986
same,normalized growth,"S. cerevisiae deletion strains, locus YLR113W, strain HOG1, stronger effect = lower value",0.948
same,normalized growth,"S. cerevisiae deletion strains, locus YLR262C, strain YPT6, stronger effect = lower value",0.768
same,normalized growth,"S. cerevisiae deletion strains, locus YLR268W, strain sec22, stronger effect = lower value",0.956
same,normalized growth,"S. cerevisiae deletion strains, locus YLR330W, strain CHS5, stronger effect = lower value",0.992
same,normalized growth,"S. cerevisiae deletion strains, locus YLR342W, strain FKS1 (second series), stronger effect = lower value",0.893
same,normalized growth,"S. cerevisiae deletion strains, locus YLR371W, strain rom2, stronger effect = lower value",0.986
same,normalized growth,"S. cerevisiae deletion strains, locus YLR418C, strain cdc73, stronger effect = lower value",0.755 (active)
same,normalized growth,"S. cerevisiae deletion strains, locus YML016C, strain PPZ1, stronger effect = lower value",0.984
same,normalized growth,"S. cerevisiae deletion strains, locus YML032C, strain rad52, stronger effect = lower value",0.954
same,normalized growth,"S. cerevisiae deletion strains, locus YML124C, strain tub3, stronger effect = lower value",0.982
same,normalized growth,"S. cerevisiae deletion strains, locus YMR078C, strain ctf18, stronger effect = lower value",0.961
same,normalized growth,"S. cerevisiae deletion strains, locus YMR223W, strain ubp8, stronger effect = lower value",0.939
same,normalized growth,"S. cerevisiae deletion strains, locus YMR263W, strain SAP30, stronger effect = lower value",0.993
same,normalized growth,"S. cerevisiae deletion strains, locus YMR307W, strain GAS1, stronger effect = lower value",0.887
same,normalized growth,"S. cerevisiae deletion strains, locus YNL067W, strain RPL9B, stronger effect = lower value",0.987
same,normalized growth,"S. cerevisiae deletion strains, locus YNL128W, strain TEP1, stronger effect = lower value",0.993
same,normalized growth,"S. cerevisiae deletion strains, locus YNL153C, strain GIM3, stronger effect = lower value",0.986
same,normalized growth,"S. cerevisiae deletion strains, locus YNL183C, strain NPR1, stronger effect = lower value",0.943
same,normalized growth,"S. cerevisiae deletion strains, locus YNL233W, strain BNI4, stronger effect = lower value",0.989
same,normalized growth,"S. cerevisiae deletion strains, locus YNL250W, strain rad50, stronger effect = lower value",0.969
same,normalized growth,"S. cerevisiae deletion strains, locus YNL271C, strain bni1, stronger effect = lower value",0.97
same,normalized growth,"S. cerevisiae deletion strains, locus YNL298W, strain CLA4, stronger effect = lower value",0.971
same,normalized growth,"S. cerevisiae deletion strains, locus YNL307C, strain MCK1, stronger effect = lower value",0.544 (active)
same,normalized growth,"S. cerevisiae deletion strains, locus YNL322C, strain KRE1, stronger effect = lower value",0.994
same,normalized growth,"S. cerevisiae deletion strains, locus YNR052C, strain pop2, stronger effect = lower value",0.963
same,normalized growth,"S. cerevisiae deletion strains, locus YOL006C, strain TOP1, stronger effect = lower value",0.867
same,normalized growth,"S. cerevisiae deletion strains, locus YOL012C, strain htz1",0.99
same,normalized growth,"S. cerevisiae deletion strains, locus YOL147C, strain pex11, stronger effect = lower value",0.982
same,normalized growth,"S. cerevisiae deletion strains, locus YOR061W, strain CKA2, stronger effect = lower value",0.994
same,normalized growth,"S. cerevisiae deletion strains, locus YOR069W, strain VPS5, stronger effect = lower value",0.984
same,normalized growth,"S. cerevisiae deletion strains, locus YOR136W, strain idh2, stronger effect = lower value",0.966
same,normalized growth,"S. cerevisiae deletion strains, locus YOR144C, strain elg1, stronger effect = lower value",0.981
same,normalized growth,"S. cerevisiae deletion strains, locus YOR184W, strain ser1, stronger effect = lower value",0.809 (active)
same,normalized growth,"S. cerevisiae deletion strains, locus YOR231W, strain MKK1, stronger effect = lower value",0.964
same,normalized growth,"S. cerevisiae deletion strains, locus YOR316C, strain cot1, stronger effect = lower value",0.977
same,normalized growth,"S. cerevisiae deletion strains, locus YPL055C, strain LGE1, stronger effect = lower value",0.96
same,normalized growth,"S. cerevisiae deletion strains, locus YPL241C, strain CIN2, stronger effect = lower value",0.993
same,normalized growth,"S. cerevisiae deletion strains, locus YPL256C, strain CLN2, stronger effect = lower value",0.9
same,normalized growth,"S. cerevisiae deletion strains, locus YPR119W, strain clb2, stronger effect = lower value",0.976
same,normalized growth,"S. cerevisiae deletion strains, locus YPR141C, strain kar3, stronger effect = lower value",0.957
same,normalized growth,"S. cerevisiae deletion strains, locus YPR163C, strain tif3, stronger effect = lower value",0.91 (active)
same,normalized growth,"S. cerevisiae deletion strains, locus YPR167C, strain met16, stronger effect = lower value",0.974
same,normalized growth,"S. cerevisiae deletion strains, strain wtn01, stronger effect = lower value",0.966
same,normalized growth,"S. cerevisiae strains, strain wild type, stronger effect = lower value",0.986
